In the library only some 2.8% were active in any assay of this set; here they are far more common.
GLP-1R agonist = agonists of human GLP-1 receptor; 380,000 tested, 0.007% active; HEK293 GLP-1R CRE-luciferase, luminescence, 4-6 h; cells express a hypersensitive GLP-1R form; Potency, µM (series often up to 45.6 µM), usual class: activators; P43220
Target sequence (P43220 whole entry, looked up): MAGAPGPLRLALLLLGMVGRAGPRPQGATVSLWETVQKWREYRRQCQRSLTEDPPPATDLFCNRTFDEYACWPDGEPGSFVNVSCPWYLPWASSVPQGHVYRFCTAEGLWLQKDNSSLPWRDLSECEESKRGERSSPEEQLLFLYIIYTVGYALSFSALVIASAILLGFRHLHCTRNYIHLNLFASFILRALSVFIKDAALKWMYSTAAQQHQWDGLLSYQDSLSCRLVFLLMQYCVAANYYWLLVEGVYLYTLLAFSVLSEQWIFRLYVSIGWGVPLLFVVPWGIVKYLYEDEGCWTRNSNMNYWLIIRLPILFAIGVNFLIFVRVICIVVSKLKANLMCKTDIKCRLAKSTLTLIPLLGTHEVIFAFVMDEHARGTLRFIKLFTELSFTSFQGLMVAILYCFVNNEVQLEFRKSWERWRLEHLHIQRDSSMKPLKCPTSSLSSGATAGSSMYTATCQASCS
GLP-1R inv ag = inverse agonists of human GLP-1 receptor; HEK293 GLP-1R CRE-luciferase, luminescence, 24 h; GLP-1R form is constitutively active; P43220; AID 624417; Potency, µM (series often up to 38.3 µM), hits mostly inhibitors; 410,000 tested, 1.6% active; also: nearly all actives have a fitted effect of over 55% in size
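Constitutively active GLP-1R drives a cAMP-responsive luciferase in stably transfected HEK293 cells; test compounds are added after overnight (12 h) attachment and left 24 hr, and signal loss in luminescence marks inhibition.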
BRCA1 expr act = increases BRCA1 expression. MCF7-BRCA1-FFLuc reporter, luminescence, 48 h; response scale: scaled: vehicle 0%, 10 µM genistein 100%. Potency, µM (top dose mostly 46.1 µM), hits mostly activators. 380,000 tested, 1.1% active; also: nearly all actives have a fitted effect of over 80% in size
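MCF7-BRCA1-FFLuc, 2000 cells/well; 2 h attach, 37 °C/5% CO2; compound 48 h; luciferase substrate 15 min; luminescence end-point. Norm. to genistein 10 microM max activation and DMSO; concentration-response curves fitted.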
Mito fusion yeast = blocks mitochondrial division or promotes mitochondrial fusion. S. cerevisiae fusion-defective mutant growth rescue, CellTiterGlo 48 h. Potency, µM (doses to about 46.1 µM), actives largely listed as activators. 320,000 tested, 0.23% active. AID 485298; also: nearly all actives have a fitted effect of over 45% in size
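S. cerevisiae fusion-defective temperature-sensitive mutants (e.g. fzo1-1, mgm1-5) grown 48 h at 37C in YPEG (ethanol/glycerol non-fermentable) medium with 23 nl compound per well; growth rescue read as CellTiterGlo luminescence.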
GLP1R cytotox = cytotoxic in the GLP-1 receptor inverse agonist counter-screen | HEK293 cAMP-luciferase reporter cells, luminescence, 24 h | Potency, µM (series often up to 38.3 µM), most hits filed as inhibitors | 410,000 tested, 0.13% active;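 also: loss of luciferase light is scored as toxicity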
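To flag toxic compounds, the library was rerun on cells for 24 hr at 37 deg C and 5% CO2. Viability-linked luminescence was captured 12 min after adding luciferase detection reagent.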
Each line names hits and unclear results; the compound was inactive in the other large screens; ! = a repeat was not active. Calls follow the shape of the dose curve; as a rule, active = well fitted curve in the direction sought with a large enough effect; inconclusive = small, poorly fitted or top-dose-only effect, or another doubt; inactive = no such curve, though single readings can be large; an effect the other way counts as inactive or inconclusive.

N/C(=N\OC(=O)c1ccc(Cl)cc1Cl)c1ccccn1	GLP-1R inv ag 5.6µM
Cc1cccnc1NCc1ccc(O)c2ncccc12	GLP-1R inv ag 2.8µM, GLP1R cytotox inconclusive
CN(C)CCNc1ccc(CO)c2oc3ccc(O)cc3c(=O)c12	GLP-1R inv ag 10µM, GLP1R cytotox inconclusive (no result: Mito fusion yeast)
COc1ccc2oc(C(=O)c3ccccc3)c(N)c2c1	GLP-1R inv ag inconclusive
CCN1C(=O)CSC1=NC12CC3CC(CC(C3)C1)C2	none
COc1cccc(N2CCN(c3ccc([N+](=O)[O-])cn3)CC2)c1	none
CCCCCCCCCCCCCCCC(=O)NCCO	GLP-1R agonist inconclusive, Mito fusion yeast 4.1µM!
COc1ccc2nc(SCC(=O)NCc3ccc(OC)c(OC)c3)[nH]c2c1	none
CCCC1=Nc2cc(C(=O)NCc3ccc(OC)cc3)ccc2Sc2ccc(C)cc21	GLP-1R inv ag 4.47µM (no result: Mito fusion yeast)
c1ccc(CNCCCNCCCCNCCCNCc2ccccc2)cc1	GLP-1R inv ag 2.8µM, GLP1R cytotox inconclusive (no result: Mito fusion yeast)
COc1ccc(CN(C)S(=O)(=O)c2nnc(NC(=O)c3ccccc3)s2)cc1OC	Mito fusion yeast inconclusive
COc1ccc(OCCCC(=O)Nc2cc(S(=O)(=O)N3CCCCC3)ccc2C)cc1	GLP-1R inv ag 5.6µM
Nc1nnc(CSCc2ccc(Cl)cc2Cl)s1	none
CC(C)N1CC(O)=C(c2nc3ccccc3[nH]2)C1=N	BRCA1 expr act 8.9µM
Cc1ccc(CNC(=O)[C@]2(C)CCC[C@@]3(C)C4CC[C@@]5(C)C[C@]4(CCC32)CC5=O)cc1 (some centres not stated)	GLP-1R inv ag inconclusive (no result: Mito fusion yeast)
COc1ccc(Sc2ccc(NC(=O)c3ccccc3Cl)cc2C#N)cc1	GLP-1R inv ag 13µM, GLP1R cytotox inconclusive
C=CCn1c(-c2csc(-c3ccccc3)n2)n[nH]c1=S	GLP-1R inv ag inconclusive, GLP1R cytotox 11.2µM
Cc1nc2sc(C(c3cccs3)N3CCC4(CC3)OCCO4)c(O)n2n1 (configuration not stated)	none
S=c1nc(-c2ccc(Cl)cc2)[nH][nH]1	none
CCOc1ccc(NC(=O)c2cc(S(=O)(=O)NC3CCCCCC3)ccc2F)cc1	GLP-1R inv ag inconclusive (no result: GLP-1R agonist, BRCA1 expr act, Mito fusion yeast)
O=C(Nc1ccccc1Cl)NC1CCCCCCC1	GLP-1R inv ag inconclusive, BRCA1 expr act 14.1µM
Cc1ccc2c(c1)cc1c(=O)[nH]ncn12	BRCA1 expr act 11.2µM
COc1ccc(N2CCN(C(=O)CSc3nnc(-c4cccnc4)n3-c3ccccc3)CC2)cc1	GLP-1R inv ag 11.2µM
CCN(CC)S(=O)(=O)c1ccc(NC2c3ncccc3C(=O)N2Cc2ccccc2)cc1 (configuration not stated)	none
COc1ccc(N2CCN(C3C(=O)Nc4ccccc4-n4nnnc43)CC2)cc1 (configuration not stated)	none (no result: GLP-1R agonist, BRCA1 expr act, Mito fusion yeast)
Clc1ccc(CNc2nc(CN3CCOCC3)nc3scc(-c4ccccc4)c23)cc1	GLP-1R inv ag 3.16µM, GLP1R cytotox inconclusive
Cc1ccc(CC(=O)O/N=C(\N)c2ccccn2)cc1	BRCA1 expr act inconclusive
Cc1ccc2c(c1)COc1c3ccc(C(=O)O)cc3nn1-2	GLP-1R inv ag 1.3µM, BRCA1 expr act inconclusive
COC(=O)c1cccc(NC(=S)N2CCOCC2)c1	none
Cc1cc(/C=C2\SC(=S)N(C)C2=O)c(C)n1-c1cccc(O)c1	GLP-1R inv ag 2.8µM
COc1ccc(N2CSC3=C(C#N)C(c4cc(OC)c(OC)cc4OC)CC(=O)N3C2)c(OC)c1 (configuration not stated)	none
CCOC(=O)Nc1ccc(NC(=O)c2ccccc2F)cc1	BRCA1 expr act inconclusive
CC1CCN(c2ccc(C(=O)NCc3cccs3)cn2)CC1	BRCA1 expr act 14µM
CC(=O)C1=C(O)C(=O)N(Cc2cccnc2)C1c1ccc(C(C)C)cc1 (configuration not stated)	Mito fusion yeast 4.5µM
COc1cccc(NC(=S)NC(Cc2ccccc2)c2ccccc2)c1 (configuration not stated)	GLP-1R inv ag inconclusive, GLP1R cytotox inconclusive (no result: Mito fusion yeast)
COc1ccc(NC(=O)CSc2nnc(Cn3cnc4ccccc43)o2)cc1	none
OCCCNc1nc(-c2ccc(Br)cc2)nnc1-c1ccc(Cl)cc1	GLP-1R inv ag inconclusive, Mito fusion yeast 22µM
O=C(NC1CCCCC1)C(=S)NCCc1ccccc1	GLP-1R inv ag inconclusive, BRCA1 expr act 11µM
O=C1CC(SC(=Nc2ccccc2)Nc2ccccc2)C(=O)N1c1cccc(Cl)c1 (configuration not stated)	GLP-1R inv ag 5.01µM, GLP1R cytotox inconclusive
CCOC(=O)c1cccc(NC(=O)CCc2nnc3ccc(N4CCN(C)CC4)nn23)c1	none
O=C(CCCOc1ccc(Cl)cc1)N1CCCCC1	GLP-1R inv ag inconclusive, BRCA1 expr act 12.6µM
Cc1c(C)n(CC(O)CNc2ccccc2)c2ccccc12 (configuration not stated)	GLP-1R inv ag 10µM
CCc1ccc2[nH]c(=O)c(CN(CCN(CC)CC)C(=O)NC3CCCCC3)cc2c1	GLP-1R inv ag 10µM, GLP1R cytotox inconclusive
Cc1cn(CCC(=O)Nc2ccc(N3CCOCC3)cc2)c2ccccc12	GLP-1R inv ag inconclusive, BRCA1 expr act 10µM
Cc1ccc(NC(=O)c2cc(C)n(-c3cccc(C)c3)c2C)cc1	GLP-1R inv ag 11.2µM, BRCA1 expr act inconclusive, Mito fusion yeast inconclusive, GLP1R cytotox inconclusive
Cc1ccc(NC(=O)C2CCN(c3ncnc4sc(C)c(C)c34)CC2)cc1S(=O)(=O)N(C)C	GLP-1R inv ag inconclusive
C=CCn1c(-c2csc(-c3ccc(Cl)cc3)n2)n[nH]c1=S	GLP-1R inv ag inconclusive, GLP1R cytotox 3.55µM
COc1ccc(-c2nn(-c3ccccc3)cc2C(=O)Nc2nccs2)cc1	GLP-1R inv ag inconclusive, GLP1R cytotox inconclusive
CC(C)CN1CC(=O)N2C(c3ccccc3)c3[nH]c4ccccc4c3C[C@H]2C1=O (some centres not stated)	GLP-1R inv ag 10µM
Cc1ccc(-c2csc(N3CCC[C@@H]3C(=O)NCCn3c(-c4ccncc4)nc4ccccc43)n2)cc1	GLP-1R inv ag 13µM
Cc1cccc(-c2nc(C)c(CCNC(=O)c3cccs3)s2)c1	GLP-1R inv ag inconclusive (no result: Mito fusion yeast)
COc1ccc(Br)c(C(=O)Nc2cccc(S(=O)(=O)N3CCOCC3)c2)c1	none
CCCC(=O)N(CCN1CCOCC1)c1nc2cc(C)c(C)cc2s1	GLP-1R inv ag inconclusive, BRCA1 expr act 4µM
O=C(N/N=C/c1cccs1)c1cnccn1	none
CCN(CC)CCCn1c(C)cc2c(c1=O)C(c1ccc(OC)c(OC)c1OC)C(C#N)=C(N)O2 (configuration not stated)	none

Assay outcomes deposited in PubChem BioAssay by National Center for Advancing Translational Sciences (NCATS).
